Screening results as filed in PubChem BioAssay.
Sampled rows, rich in hits. Any-hit rate of the full collection: about 2.4%.
WRN helicase inh: inhibitors of human WRN helicase. Q14191. WRN helicase unwinding, fluorescent forked duplex, kinetic. Potency, µM (highest dose often 114 µM), for inactives: at the highest dose activity change, negative = inhibition, hits mostly inhibitors. 360,000 tested, 0.46% active. AID 651768; further: potency means the concentration at half of the fitted maximal effect; on the % scale 0 is the no-effect control and ±100 the full control effect; nearly all actives have a fitted effect of over 55% in size
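Primary qHTS, 1536-well format. 20 nM WRN + compound, 15 min RT; start with 100 nM forked fluorophore/quencher duplex, 2 mM ATP (final); kinetic read ex 525/em 598 nm.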
FEN1 inh: human FEN1 inhibition | Potency, µM (series often up to 114 µM), without a hit: at the highest dose activity change, negative = inhibition, hits mostly inhibitors | Recombinant FEN1 flap cleavage, fluorescence, 15 min | 390,000 tested, 0.35% active | P39748; further: potency means the concentration at half of the fitted maximal effect; on the % scale 0 is the no-effect control and ±100 the full control effect; nearly all actives have a fitted effect of over 65% in size
Target sequence (P39748 whole entry, looked up): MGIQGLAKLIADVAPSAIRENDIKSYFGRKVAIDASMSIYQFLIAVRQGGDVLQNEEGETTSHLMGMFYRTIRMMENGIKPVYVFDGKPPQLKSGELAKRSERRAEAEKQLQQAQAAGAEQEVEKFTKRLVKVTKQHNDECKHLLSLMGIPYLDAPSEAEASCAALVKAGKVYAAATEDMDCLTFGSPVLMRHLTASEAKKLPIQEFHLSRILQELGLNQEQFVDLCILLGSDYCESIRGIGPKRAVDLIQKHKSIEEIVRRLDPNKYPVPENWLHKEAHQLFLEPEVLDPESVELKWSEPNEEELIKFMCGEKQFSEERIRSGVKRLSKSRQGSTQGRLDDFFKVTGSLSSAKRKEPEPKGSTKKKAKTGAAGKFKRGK
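In this screen, 50 nM flap DNA substrate was added to 10 nM FEN1 pretreated with compound for 15 min at room temperature; cleavage was followed with reads at 0 and 15 min, and Hill fitting gave concentration–response parameters.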
POLB inh: inhibitors of human DNA polymerase beta. P06746. Pol beta primer extension/strand displacement, fluorescence kinetic. Potency, µM (titrated, usually from 114 µM), inactives show at the top dose activity change, negative = inhibition, hits mostly inhibitors. 340,000 tested, 1.3% active; further: potency means the concentration at half of the fitted maximal effect; on the % scale 0 is the no-effect control and ±100 the full control effect
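Human Pol beta at 10 nM; strand-displacement substrate 50 nM final. Compound exposure 15 min at room temperature before start, reaction 10 min at room temperature.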
Pol kappa inh-1: inhibitors of human DNA polymerase kappa | purified Pol kappa, fluorescent DNA synthesis assay, 10 min | Potency, µM (titrated, usually from 107 µM), for inactives: at the highest dose activity, negative = inhibition, most hits filed as inhibitors | 400,000 tested, 0.53% active | AID 588579; further: potency means the concentration at half of the fitted maximal effect; on the % scale 0 is the no-effect control and ±100 the full control effect
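Readout: fluorescence, taken kinetically at 0 and 10 min. Conditions: 10 nM Pol kappa, 15 min RT compound preincubation, 50 nM substrate final. Controls: enzyme-free buffer wells.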
Pol eta inh-1: inhibitors of human DNA polymerase eta; recombinant Pol eta, fluorescent DNA replication assay; Potency, µM (top dose mostly 114 µM), inactives show at the top dose activity change, negative = inhibition, actives largely listed as inhibitors; 390,000 tested, 1.2% active; Q9Y253; further: potency means the concentration at half of the fitted maximal effect; on the % scale 0 is the no-effect control and ±100 the full control effect
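Pol eta (10 nM) was preincubated with compounds for 15 min at room temperature, after which fluorescent replication substrate (50 nM final) was added to start the reaction. Fluorescence was read kinetically at 0 and 10 min.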
Pol iota inh: blocks human DNA polymerase iota activity; AID 588590; Pol iota fluorescent replication assay, 10 min; Potency, µM (highest dose often 115 µM), inactives show top-dose activity, negative = inhibition, most hits filed as inhibitors; Q9UNA4; 390,000 tested, 1% active; further: potency means the concentration at half of the fitted maximal effect
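Pol iota at 10 nM preincubated 15 min with compounds at room temperature; reaction started with fluorescent substrate, 50 nM final. Fluorescence read kinetically at 0 and 10 min; buffer-only wells as negative control.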
TbPGK inh: blocks T. brucei phosphoglycerate kinase; shares compounds with Pol kappa inh-1; 500 tested, 79% active; TbPGK coupled GAPDH assay, Kinase-Glo luminescence; Potency, µM (top dose mostly 57.5 µM), for the others: top-dose activity change, negative = inhibition, most hits filed as inhibitors; further: potency means the concentration at half of the fitted maximal effect; on the % scale 0 is the no-effect control and ±100 the full control effect; nearly all actives have a fitted effect of over 65% in size
POLI cherry-pick: Confirm cherry-picked inhibitors of human polymerase iota; shares compounds with Pol kappa inh-1; Pol iota primer extension, TAMRA/BHQ fluorescence; Potency, µM, usual class: inhibitors; 1,500 tested, 77% active; AID 720496; further: potency means the concentration at half of the fitted maximal effect
GALK inh confirm: confirmation of human galactokinase (GALK) inhibitors; shares compounds with Pol eta inh-1; purified GALK, Kinase-Glo ATP depletion luminescence; Potency, µM (titrated, usually from 115 µM), inactives show top-dose activity, negative = inhibition, hits mostly inhibitors; 150 tested, 70% active
GALK redox cs: counter-screen for GALK inhibitors: redox cycling H2O2 generation; 150 tested, 40% active; Phenol red-HRP H2O2 redox cycling, absorbance 600 nm; Potency, µM (top dose mostly 115 µM), without a hit: at the highest dose activity change, negative = H2O2 signal, usual class: inhibitors; shares compounds with Pol eta inh-1
HEK293 viability: reduces HEK-293 cell viability in GALK counter-screen; HEK-293 viability, ATP luminescence (CellTiter-Glo), 24/48 h; shares compounds with Pol eta inh-1; 170 tested, 10% active; Potency, µM (doses to about 46.1 µM), inactives show top-dose activity change, negative = cytotoxicity, most hits filed as inhibitors; further: potency means the concentration at half of the fitted maximal effect; on the % scale 0 is the no-effect control and ±100 the full control effect
Pol kappa inh-2: Pol kappa (human) inhibition, cherry-pick confirmation; shares compounds with Pol eta inh-1; purified Pol-kappa, fluorescent strand-displacement substrate; Potency, µM, actives largely listed as inhibitors; 920 tested, 76% active; AID 720501; further: potency means the concentration at half of the fitted maximal effect
Pol eta inh-2: Pol eta (human) inhibition, cherry-pick confirmation; shares compounds with Pol eta inh-1; Pol eta primer extension, TAMRA/BHQ fluorescence, 10 min; Potency, µM, actives largely listed as inhibitors; 2,600 tested, 64% active; further: potency means the concentration at half of the fitted maximal effect
* = called active by the depositor; ? = inconclusive; . = not tested or not shown; ! = not confirmed by another sample; [ ] = another dose, or the depositor's remark. The call rests on the fitted dose curve; in most records, active means well fitted curve in the direction sought with a large enough effect; inconclusive means small, poorly fitted or top-dose-only effect, or another doubt; inactive means no such curve, though single readings can be large; an effect the other way counts as inactive or inconclusive.

SMILES	WRN helicase inh	FEN1 inh	POLB inh	Pol kappa inh-1	Pol eta inh-1	Pol iota inh	POLI cherry-pick	Pol eta inh-2	others
COc1ccc(C(=O)NNC(=O)c2ccccn2)cc1	4%	-3%	-2%	13%	-6%	22%	.	.	TbPGK inh=5.2µM*
Cn1nc(-c2cccnc2)nc2c(=O)n(C)c(=O)nc1-2	.	-10%	.	-7%	.	-85%	1.7*	2.4*
Cc1ccc(-c2cc(-c3ccccc3)nc(N)c2C#N)o1	3%	5%	9%	-12%	-16%	44%	.	.
COc1cc(OC)c(N(C)C(=O)C2CCCN(c3ncnc4c3nc3n4CCCCC3)C2)cc1Cl (stereo not drawn)	.	-15%	12%	-8%	-6%	-8%	.	.
Cc1ccc(C(=O)NNC(=O)CSc2nnc3c(n2)[nH]c2ccc(F)cc23)cc1	-14%	-9%	5µM*	-1%	79µM*	11%	19*	?	Pol kappa inh-2=19*
CN(CC(=O)Nc1c(Cl)cccc1Cl)C(=O)c1cccc(-n2cccc2)c1	50µM*	-11%	.	79µM*	20µM*	14µM*	17*	30*
CCC(COC)Oc1cc(NCc2ccccc2)c2ncn(C(C)C)c2c1 (stereo not drawn)	?	?	.	5%	79µM*	3.2µM*	47*	76*
NC(=O)C1CCN(C2=C(Cl)C(=O)c3ccccc3C2=O)CC1	-23%[57.1 µM]	?	?	-9%	6.3µM*	2.8µM*	42*	21*	GALK inh confirm=19µM*;GALK redox cs=24µM*;HEK293 viability=?
Cc1cc(NC(=O)CSc2nc3c(c(-c4cccnc4)c2C#N)CCC3)no1	?	-21%	1%	2%	?	28%	38*	.	Pol kappa inh-2=38*
O=C(CS(=O)(=O)c1cccc2nsnc12)N1CCN(c2cccc(C(F)(F)F)c2)CC1	.	3%	-12%	-8%[60.1 µM]	-6%	8%	.	.
CC(C)CC(NC(=O)c1ccccc1)C(=O)N/N=C/c1ccco1 (stereo not drawn)	-13%	-1%	89µM*	?	14µM*	?	.	?	TbPGK inh=?
CCOc1ccccc1CNC(=O)c1cc(-c2ccc(Cl)s2)nc2ccccc12	.	-4%	8%	0%	-11%	10%	.	.
O=C(NCc1ccccc1)c1ccc(NC(=O)C2CCCC2)cc1	1%	16%	.	0%	-18%	36%	.	.	TbPGK inh=1%
CCc1ccc2c(CN3CCN(S(=O)(=O)c4ccc5c(c4)OCCO5)CC3)cc(=O)oc2c1	5%	6%	0%	-5%	-16%	1%	.	.
CC1CCC2(C1)N=C(Nc1nc3ccccc3o1)NC1=C2C(=O)CCC1 (stereo not drawn)	.	.	.	.	.	.	.	.	HEK293 viability=?
CN(C)c1ccc(C(=O)Nc2sc(Nc3ccccc3)nc2C(N)=O)cc1	.	11%	?	-3%[60.1 µM]	?	79µM*	?	.
Nc1nc(=S)c2ncn(C3OC(CO)C(O)C3O)c2[nH]1 (stereo not drawn)	28µM*	89µM*	0.16µM*	?	4µM*	?	34*	27*	TbPGK inh=12µM*;Pol kappa inh-2=15*
CCc1cccc(NC(=O)C2CCCN2S(=O)(=O)c2ccc3nc(-c4ccccc4)[nH]c3c2)c1 (stereo not drawn)	.	-21%	-20%	-21%	-8%	?	.	.
CSc1ncc(C(=O)Nc2ccc(C)c(Cl)c2)c(-c2ccccc2)n1	.	0%	?	-15%	-12%	2%	.	.
CCc1ccc(C(=O)CC2(O)C(=O)N(CCc3ccccc3)c3ccc(Cl)cc32)cc1 (stereo not drawn)	.	-29%	5%	-11%	-21%	0%	.	.
Cc1cccc(C(=O)NC(=S)Nc2cccc3nc(C)ccc23)c1	-33%	-5%	25µM*	-8%	?	32µM*	?	.
Cc1cccc(CNC(=O)c2ccc(NC(=O)N3CCSc4ccccc43)cc2)c1	.	6%	0%	-6%	-13%	22%	.	.
O=C1/C(=C/c2ccccc2O)SC(=S)N1Cc1cccnc1	-3%	13%	0%	-4%	-20%	?	.	.
Nc1ncnc2c1ncn2[C@H]1O[C@@H](CSCC[C@@H](N)C(=O)O)[C@H](O)[C@@H]1O	.	.	.	7%[19.4 µM]	.	.	.	.
O=c1cc(-c2ccc(O)c(O)c2)oc2c1ccc1ccccc12	?	?	.	35µM*	3.2µM*	10µM*	27*	4.8*	Pol kappa inh-2=21*
O=C1c2ccccc2C(=O)C12OC2c1cccc2ccccc12 (stereo not drawn)	-10%[57.1 µM]	-8%	10%	-2%	20µM*	3.5µM*	?	38*	GALK inh confirm=17µM*;GALK redox cs=13µM*;HEK293 viability=-27%
CCOc1cc(/C=C2\C(=O)NN(c3ccccc3)C2=O)cc([N+](=O)[O-])c1O	?	?	20µM*	45µM*	16µM*	11µM*	?	30*
Cc1ccc(N=Nc2c(N)nn3c(N)c(C#N)c(C)nc23)cc1	-17%[11.6 µM]	?	22µM*	79µM*	?	?	42*	?
